# Test results taken from publication PMC5540273 (PLoS ONE, 2017).
# Experiments:
# Details in all cases: concentration: 1 μM, replicates: in singlicate; n = 1
# CAMK2D = system: CAMK2D
# CAMK2G = system: CAMK2G
# CAMK4 = system: CAMK4
# CAMKK1 = system: CAMKK1
# CAMKK2 = system: CAMKK2
# CASK = system: CASK
# CDC2L1 = system: T1, CDC2L1
# T1 construct: gene CDK11B
# CDC2L2 = system: CDC2L2
# CDC2L5 = system: T2, CDC2L5
# T2 construct: gene CDK13
# CDK11 = system: T3, CDK11
# T3 construct: gene CDK19
# CDK2 = system: CDK2
# CDK3 = system: CDK3
# CDK4-cyclinD1 = system: CDK4-cyclinD1
# CDK4-cyclinD3 = system: CDK4-cyclinD3
# CDK4 = system: CDK4
# CDK5 = system: CDK5
# CDK7 = system: CDK7
# CDK8 = system: CDK8
# CDK9 = system: CDK9
# CDKL1 = system: CDKL1
# 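Further: KINOMEscan kinase panel screen.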
SMILES,%Inh (CAMK2D) [%],%Inh (CAMK2G) [%],%Inh (CAMK4) [%],%Inh (CAMKK1) [%],%Inh (CAMKK2) [%],%Inh (CASK) [%],%Inh (CDC2L1) [%],%Inh (CDC2L2) [%],%Inh (CDC2L5) [%],%Inh (CDK11) [%],%Inh (CDK2) [%],%Inh (CDK3) [%],%Inh (CDK4-cyclinD1) [%],%Inh (CDK4-cyclinD3) [%],%Inh (CDK4) [%],%Inh (CDK5) [%],%Inh (CDK7) [%],%Inh (CDK8) [%],%Inh (CDK9) [%],%Inh (CDKL1) [%]
C[C@H]1CC[C@@H](C(=O)Nc2ccccc2)CN1c1cc(-c2ccc3c(N)n[nH]c3c2)nc(N)n1 [GSK2283293],3,16,0,7,15,4,0,13,0,0,0,0,0,0,0,0,0,14,0,22
O=C(Nc1n[nH]c2nc(-c3ccco3)c(Br)cc12)c1ccc(CN2CCCC2)cc1.O=C(O)[C@H](O)[C@@H](O)C(=O)O [SB-742352],0,0,0,0,0,0,0,0,0,0,0,0,0,0,0,0,0,0,0,24
CS(=O)(=O)CCNCc1nc(-c2ccc3ncnc(Nc4ccc(OCc5cccc(F)c5)c(Cl)c4)c3c2)cs1.Cl [GW583340],23,22,0,0,28,0,11,25,0,12,0,0,0,0,34,0,0,3,10,0
O=C(NCCCN1CCCC1=O)c1cnc(NCc2cc(Cl)ccc2Cl)nc1NC1CCNCC1,0,0,0,4,1,78,0,0,0,4,0,2,0,0,0,11,33,0,0,3
COc1cc2ncnc(Nc3ccc(OCc4ccccc4Br)c(Cl)c3)c2cc1OC.Cl [GI261590],0,14,0,0,0,0,2,18,0,21,0,8,13,6,8,18,0,0,9,20
COc1cc2c(Nc3cccc(NC(=O)c4ccccc4)c3)ncnc2cc1OCCCN1CCOCC1 [GSK223810],0,15,0,1,0,6,0,11,0,3,0,5,0,0,0,0,0,14,0,0
Fc1cccc(COc2ccc(Nc3ncnc4sc(-c5ccc[nH]5)cc34)cc2Cl)c1 [GW707818],7,0,5,0,16,15,20,15,0,5,0,10,0,11,17,0,0,31,14,6
Nc1n[nH]c2nnc(-c3ccccc3)cc12 [SB-517389],2,0,0,0,0,18,0,0,0,0,0,20,0,22,0,0,0,0,21,0
C[C@@H]1CCN(C(=O)CO)C[C@@H]1N(C)c1ncnc2[nH]ccc12,0,13,20,4,11,0,0,0,0,6,0,0,0,0,0,4,20,0,9,12
Fc1cccc(COc2ccc(Nc3ncnc4cc[nH]c34)cc2Cl)c1,9,11,0,11,0,0,17,11,0,26,11,6,6,10,0,21,17,8,11,2
O=C(Nc1ccccc1F)NC1CCN(c2ccnc(Nc3ccc(F)cc3)n2)C1 (centres unmarked) [GSK1379722],0,12,0,0,3,17,0,0,0,19,0,16,0,2,31,0,0,22,0,18
COc1ccc(NC(=O)c2ccc(-c3cc(-c4nnc(C)o4)ccc3C)cc2)cc1 [GW595885],0,8,0,0,0,21,0,0,0,0,0,22,14,0,0,0,0,9,0,0
COc1ccc(NC(=O)Nc2ccc(C)c(-c3ccc(C(=O)Nc4ccncc4)cc3)c2)cc1 [GSK1398475],0,22,0,3,20,0,0,34,0,4,0,0,0,9,7,0,0,40,0,1
CNc1nccc(-c2c(-c3ccc(F)cc3)ncn2CCCN2CCOCC2)n1 [SB-222516],11,16,27,8,14,1,0,0,22,13,0,0,17,16,0,0,7,38,0,24
COC(=O)c1c(-c2ccccc2)c2cc(Cl)ccc2c(=O)n1Cc1ccc(S(C)(=O)=O)cc1,5,9,0,0,14,0,10,10,29,0,0,0,0,4,0,7,10,0,7,9
FC(F)(F)c1ccc(-c2nn3ncccc3c2-c2ccnc(Nc3cccc(C(F)(F)F)c3)n2)cc1 [GW828205],0,0,17,6,0,0,0,3,0,0,1,0,2,0,0,0,0,32,0,55
CC(C)(C)c1ccc(-n2cnc3c(N)ncnc32)cc1 [SKF-97263],2,0,0,0,0,12,0,0,0,10,0,3,0,0,0,0,0,0,0,0
CCC(CC)(CC)n1cnc2c(N)ncnc21 [SKF-97620],0,0,8,0,0,42,0,0,20,0,0,3,0,0,28,5,22,30,0,13
Clc1cc(Nc2ncnc3cc[nH]c23)ccc1OCc1ccccn1,19,0,0,0,0,0,12,15,0,29,8,1,10,0,10,22,29,0,30,16
